The source of these data is PubChem BioAssay (Tox21).

Results filed as inconclusive are left out. A call without a number means that no potency is given here. The source made the active and inactive calls. Calls come from the whole dose curve; as a rule, active = well fitted inhibition curve with a large enough effect in the repeat runs; inconclusive = weak or mixed curves; inactive = flat fitted curve, though single readings scatter.
Potency is the fitted concentration of half-maximal effect.

Voltage-gated inwardly rectifying potassium channel KCNH2 (Homo sapiens), sequence (Q12809 whole entry, looked up): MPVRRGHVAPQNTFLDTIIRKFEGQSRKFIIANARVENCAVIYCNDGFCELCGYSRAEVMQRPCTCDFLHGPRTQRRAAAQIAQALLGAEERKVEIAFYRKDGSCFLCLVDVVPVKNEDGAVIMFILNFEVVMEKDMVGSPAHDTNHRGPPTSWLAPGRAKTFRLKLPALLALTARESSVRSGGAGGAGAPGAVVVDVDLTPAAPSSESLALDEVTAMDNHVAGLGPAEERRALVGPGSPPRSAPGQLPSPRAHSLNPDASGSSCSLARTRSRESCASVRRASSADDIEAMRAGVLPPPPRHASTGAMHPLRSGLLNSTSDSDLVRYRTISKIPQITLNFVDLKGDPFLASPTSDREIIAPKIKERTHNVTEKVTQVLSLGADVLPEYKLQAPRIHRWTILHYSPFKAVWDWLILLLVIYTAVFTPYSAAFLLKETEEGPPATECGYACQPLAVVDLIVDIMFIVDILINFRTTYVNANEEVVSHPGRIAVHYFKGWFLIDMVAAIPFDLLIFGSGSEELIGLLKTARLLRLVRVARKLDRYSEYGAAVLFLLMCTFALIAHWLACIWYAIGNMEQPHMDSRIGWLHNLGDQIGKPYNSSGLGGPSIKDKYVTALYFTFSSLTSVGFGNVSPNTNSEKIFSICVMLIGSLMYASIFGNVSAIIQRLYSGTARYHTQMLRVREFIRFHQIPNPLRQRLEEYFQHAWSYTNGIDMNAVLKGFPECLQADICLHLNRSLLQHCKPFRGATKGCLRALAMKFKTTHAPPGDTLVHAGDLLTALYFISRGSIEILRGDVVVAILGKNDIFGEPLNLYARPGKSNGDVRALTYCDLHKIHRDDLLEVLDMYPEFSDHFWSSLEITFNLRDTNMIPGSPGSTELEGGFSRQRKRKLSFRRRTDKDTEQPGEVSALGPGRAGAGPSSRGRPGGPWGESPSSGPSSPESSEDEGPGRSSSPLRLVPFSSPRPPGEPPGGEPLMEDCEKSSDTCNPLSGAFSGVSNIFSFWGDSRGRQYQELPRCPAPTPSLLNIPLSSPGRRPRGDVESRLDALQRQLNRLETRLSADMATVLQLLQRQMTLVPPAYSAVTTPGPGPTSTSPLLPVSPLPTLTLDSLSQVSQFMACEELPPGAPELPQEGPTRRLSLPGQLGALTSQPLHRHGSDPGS

The test concerns the target Voltage-gated inwardly rectifying potassium channel KCNH2 (Homo sapiens) (UniProt Q12809). The test is described as follows: Human Ether-a-go-go-Related Gene (hERG) channel small molecule antagonists: fluorescence cell-based qHTS assay (AID 1671200). Note: nearly all actives have a fitted effect of over 50% in size. As to conditions: hERG-U2OS cells, FluxOR thallium flux fluorescence; series mostly up to 76.8 µM. From the text: National Center for Advancing Translational Sciences [NCATS]
U.S. Environmental Protection Agency [EPA]
National Institutes of Environmental Health Sciences [NIEHS]
National Toxicology Program [NTP]
U.S. Food and Drug Administration [FDA]
Mutations in the hERG channel cause Long QT (LQT) syndrome. LQT syndrome is a cardiac disorder which can cause ventricle arrhythmia and sudden death. Additionally, compounds which block the hERG channel can cause acquired LQT syndrome. Several FDA approved drugs have been removed from the market due to their hERG blocking activity. A cell-based hERG channel inhibition assay can be used to screen chemical compounds that inhibit hERG channel. This assay measures hERG channel activity using thallium ions as surrogate ions to measure potassium into the cells.
Tox21 Assay Protocol Summary:
hERG-U2OS cells were resuspended in culture medium and dispensed into 1536-well, black wall/clear-bottom plates at 1000cells/well/3uL using a Multidrop Combi dispenser (Thermo Fisher, Waltham, MA). After plates were incubated at 37 C overnight, 3 uL of Loading Buffer provided by FluxOR II Potassium Ion Channel Assay kit (Thermo, Carlsbad, CA) was added to each well. The assay plates were then incubated at room temperature in the dark for 1h. […] After the assay plates were incubated at room temperature for 10 min, 1 uL of Stimulus Buffer provided by FluxOR II Potassium Ion Channel Assay kit was added into each well and fluorescence intensity (480nm excitation/540nm emission) was continuously measured for 2 min at 1 second intervals using a Functional Drug Screening System (FDSS) 7000EX kinetic plate reader (Hamamatsu, Japan).
A general note: hERG is a cardiac potassium channel; its block is linked to QT prolongation.
Consider `O=C(/C=C/c1ccc(O)c(O)c1)O[C@@H]1C[C@](O)(C(=O)O)C[C@@H](O)[C@H]1O`, for which the Potency entry is “inactive”.
For the molecule `CC[C@]12CCCN3CCc4c(n(c5ccccc45)C(=O)C1)[C@@H]32`, the Potency is 1.69 µM (active).
The same measure, in the same setting: the entry for `C=C(C)C(=O)OCCOc1ccccc1` is “inactive”.
Consider `CC(C)(C)c1cc(CCC(=O)OCC(COC(=O)CCc2cc(C(C)(C)C)c(O)c(C(C)(C)C)c2)(COC(=O)CCc2cc(C(C)(C)C)c(O)c(C(C)(C)C)c2)COC(=O)CCc2cc(C(C)(C)C)c(O)c(C(C)(C)C)c2)cc(C(C)(C)C)c1O`, for which the Potency result is “inactive”.
As for `N=C(N=C(N)N)N1CCOCC1`, the Potency entry is “inactive”.
Same read-out and setting: the same measure for `CC(=O)CC(=O)c1ccccc1`: “inactive”; for `CNS(=O)(=O)Cc1ccc2[nH]cc(CCN(C)C)c2c1`: “inactive”.
Turning to `CCOc1ccc(NC(=O)CC(C)=O)cc1`, the Potency result was “inactive”.
For `CC[C@@H]1C[C@H](N(Cc2cc(C(F)(F)F)cc(C(F)(F)F)c2)C(C)=O)c2cc(C(F)(F)F)ccc2N1C(=O)OC(C)C`, the Potency result is “inactive”.
As to `O=C=NC1CCC(CC2CCC(N=C=O)CC2)CC1` (stereo not given), the Potency result is “inactive”.
Regarding `Cc1cc(C)c(S(=O)(=O)O)cc1N=Nc1cc(S(=O)(=O)O)c2ccccc2c1O`, the Potency entry is “inactive”.
For the molecule `Cc1cc(NC(=O)C(=O)O)cc(C)c1Oc1ccc(O)c2c1CCC2`, the Potency entry was “inactive”.
As to `CCCCOC(=O)/C=C\C(=O)OCCCC`, the Potency result is “inactive”.
Regarding `NCCCOCCOCCOCCCN`, the Potency entry is “inactive”.
Regarding `CCCCc1cc2ccccc2c(OCCN(C)C)n1`, the Potency was 3.38 µM (active).
As to `CC(C(=O)O)c1ccc(-c2ccccc2)c(F)c1` (stereo not given), the Potency entry was “inactive”.
For the molecule `CCCC(=O)OCC`, the Potency entry is “inactive”.
Turning to `CC(CN)CCCN` (stereo not given), the Potency entry was “inactive”.
On to `CCCCCCCCCCCCCCC1CO1` (stereo not given), for which the Potency result was “inactive”.
Regarding `Cc1cccc(Oc2ccccc2)c1`, the Potency is 13.5 µM (active).
Still for that read-out and setting: the same measure for `CC(=O)NCCCS(=O)(=O)O`: “inactive”.
With `S=C(S)NCCNC(=S)S`, the Potency result is “inactive”.
For the molecule `CCCC(C)C`, the Potency entry was “inactive”.
As for `O=C(O)[C@@H]1[C@H]2C[C@H]3c4[nH]c5ccccc5c4CCN3C[C@@H]2CC[C@@H]1O`, the Potency result was “inactive”.
`Cc1nc2ccccc2n1Cc1ccc(Cl)cc1`: the Potency result was “inactive”.
For the molecule `CN(c1nccc(=O)[nH]1)C1CCN(c2nc3ccccc3n2Cc2ccc(F)cc2)CC1`, the Potency was 2.39 µM (active).
Turning to `CCOC(=O)CC(=O)c1cc(F)c(Cl)nc1Cl`, the Potency entry is “inactive”.
In the case of `O=S1(=O)N=C(O)c2ccccc21`, the Potency result is “inactive”.
As to `CCCCCCCCC(CO)CCCCCC` (stereo not given), the Potency entry was “inactive”.
On the same count and under the same terms, the same measure for `O=[N+]([O-])c1cccc(Cl)c1Cl`: “inactive”; for `O=C(O)Cn1c(C(=O)Nc2nc(-c3ccccc3Cl)cs2)cc2ccccc21`: “inactive”.
In the case of `CN1CCC(=C2c3ccccc3CCc3sccc32)CC1`, the Potency was 16.9 µM (active).
With `CCCCCCCCCCCCCCCCCBr`, the activity change, negative = inhibition was 7.46% [at 15.8 µM] (inactive).
`O=C(C(=O)c1ccc(Br)cc1)c1ccc(Br)cc1`: the activity change, negative = inhibition was -1.71% [at 15.8 µM] (inactive).
On to `NC(N)=N/N=C/c1c(Cl)cccc1Cl`, for which the Potency result is “inactive”.
On to `CCCCCCCCN(C)C`, for which the Potency entry was “inactive”.
Turning to `COc1ccc2[nH]c(S(=O)Cc3ncc(C)c(OC)c3C)nc2n1` (stereo not given), the Potency entry was “inactive”.
On to `COC(Cc1ccccc1)OC`, for which the Potency entry was “inactive”.
As for `c1ccc(-c2nc[nH]c2-c2ccccc2)cc1`, the Potency result was “inactive”.
Still for that read-out and setting: the entry for `CC(C)(C)c1ccc(S)cc1` is “inactive”.
